Assay results reported in ChEMBL document CHEMBL4513216, “Probing the Open Global Health Chemical Diversity Library for Multistage-Active Starting Points for Next-Generation Antimalarials” (ACS Infect Dis, 2020).
Among all 65,000 compounds or so, about 2,100 (3.2%) showed an effect of 50% or more. The median lay at about -52%. Many of the other results were omitted from the sample, so strong results are more common in it than they were.

Tested on: Plasmodium falciparum
Experiment: Screen against P. falciparum Asexual Blood Stage (ABS), at 5uM
Assay type: functional, Dd2
Details: tested at 5 uM

Question: How did the INHIBITION turn out when `COc1ccc(CN2C[C@H]3CC[C@@H](C2)N(Cc2snnc2C)C3)cc1` was run?
Answer: Its INHIBITION is -6.34%.

Question: For `CCc1nnc(CN2CCC(N3CCN(CC)C3=O)CC2)o1`, which INHIBITION is on record?
Answer: Its INHIBITION is -39.7%.

Question: How did the INHIBITION turn out when `CN1CCOC(CNCc2ccccc2OCc2ccccn2)C1` (centres undefined) was run?
Answer: Its INHIBITION is 67.7%.

Question: `Cc1[nH]c2ccc(C#N)cc2c1CCNc1ncnc2c1CCNCC2` was tested. Which INHIBITION did it give?
Answer: The INHIBITION was -19.3%.

Question: Which INHIBITION does the source give for `Cc1cccc(COc2ccc(C(C)N)cc2)c1` (centres undefined) here?
Answer: Its INHIBITION is 8.28%.

Question: For `CC(=O)N1CCN(C(=O)c2cc(C(C)C)no2)[C@H]2CS(=O)(=O)C[C@H]21`, which INHIBITION is on record?
Answer: Its INHIBITION is -67%.

Question: For `CN(Cc1noc(C(C)(C)C)n1)Cc1ccccc1N1CCCC1`, which INHIBITION is on record?
Answer: Its INHIBITION is 16.2%.

Question: With `Cc1n[nH]c(NC(=O)c2ccc(COCC(F)(F)F)cc2)c1C` as the molecule, how does the INHIBITION read?
Answer: The INHIBITION was -94.3%.

Question: For `O=C(NCCC1=CCCCC1)NC1CCCc2c1cnn2CCO` (centres undefined), which INHIBITION is on record?
Answer: The INHIBITION was -134%.

Question: `CCn1cc(C(=O)N2CCCC(c3noc(C)n3)C2)cn1` (centres undefined) was tested. Which INHIBITION did it give?
Answer: The INHIBITION was -71.8%.

Question: For `c1ncn(CC2CCCCN2Cc2cn3ccsc3n2)n1` (centres undefined), which INHIBITION is on record?
Answer: The INHIBITION was 61.4%.

Question: With `Cc1ccc(CN(Cc2nc3c(cnn3C)c(=O)[nH]2)C(C)C)s1` as the molecule, how does the INHIBITION read?
Answer: Its INHIBITION is -67.1%.

Question: `NC(=O)c1ccc(C2CCCNC2)nc1` (centres undefined) was tested. Which INHIBITION did it give?
Answer: The INHIBITION was -43.7%.

Question: How did the INHIBITION turn out when `Cc1nc(C2(O)CCCNCC2)sc1CCOc1ccccc1` (centres undefined) was run?
Answer: The INHIBITION was -48.5%.

Question: How did the INHIBITION turn out when `CN1CCC(NCC2(O)CCCN(Cc3ccccc3F)C2=O)CC1` (centres undefined) was run?
Answer: The INHIBITION was 7.93%.

Question: For `CCS(=O)(=O)N1CCC2(CCN(Cc3cccc(OC)c3)CC2)CC1`, which INHIBITION is on record?
Answer: Its INHIBITION is 68.4%.

Question: For `Cc1ccc(CN2C(=O)CCC23CCC(NCC2CCOC2)CC3)cc1` (centres undefined), which INHIBITION is on record?
Answer: Its INHIBITION is -1.23%.

Question: With `Cc1cccc2c1OCCCC2NCc1nccn1Cc1ccccc1` (centres undefined) as the molecule, how does the INHIBITION read?
Answer: The INHIBITION was 63.8%.

Question: `CCN1CCCN(C(=O)c2ccc(NC(=O)CC(C)C)c(C)c2)CC1` was tested. Which INHIBITION did it give?
Answer: The INHIBITION was -98.5%.

Question: Which INHIBITION does the source give for `CNC(=O)[C@H]1CO[C@H]2CCN(Cc3ccc4ccccc4n3)C[C@H]2C1` here?
Answer: The INHIBITION was -51.5%.

Question: Which INHIBITION does the source give for `COC(=O)C(c1cc(F)ccc1F)N(C)C(=O)c1cnc(C)cn1` (centres undefined) here?
Answer: Its INHIBITION is -85.1%.

Question: With `COCCC1COC2(CCN(C(=O)c3ccsc3)CC2)C1` (centres undefined) as the molecule, how does the INHIBITION read?
Answer: The INHIBITION was -101%.

Question: Which INHIBITION does the source give for `CCn1ncc(-c2cc(C(F)(F)F)nc(N3CCC(N)CC3)n2)c1C` here?
Answer: Its INHIBITION is 65.2%.

Question: For `Cc1noc(C)c1CN1CCN(c2ccnc(-c3ccccc3)n2)CC1`, which INHIBITION is on record?
Answer: Its INHIBITION is -33.7%.

Question: `CCc1cnc(C)nc1NCCN1CCCCCC1` was tested. Which INHIBITION did it give?
Answer: The INHIBITION was 44.7%.

Question: With `Clc1ccc(CN(CCN2CCOCC2)Cc2cccnc2)c(Cl)c1` as the molecule, how does the INHIBITION read?
Answer: Its INHIBITION is 35.4%.

Question: How did the INHIBITION turn out when `Cc1cccc2c1OCCC2NCc1c(C)nn(C)c1N(C)C` (centres undefined) was run?
Answer: The INHIBITION was 0.635%.

Question: `CCc1nc2c(c(C)c(C)n2Cc2cccnc2)c(N)c1C` was tested. Which INHIBITION did it give?
Answer: The INHIBITION was 20.4%.

Question: Which INHIBITION does the source give for `Fc1cccc(N2CCCC3(CN(Cc4ccco4)CCO3)C2)c1` (centres undefined) here?
Answer: The INHIBITION was 43.7%.

Question: With `CC(C)Nc1nc(N2CCCC2)nc2c1CCN(S(C)(=O)=O)CC2` as the molecule, how does the INHIBITION read?
Answer: Its INHIBITION is 51.5%.

Question: With `COc1ccc2c(c1)C(=O)NC1(CC2)CCN(Cc2cccnc2)C1` (centres undefined) as the molecule, how does the INHIBITION read?
Answer: The INHIBITION was -50.6%.

Question: With `N#Cc1ccc(CNCCS(=O)(=O)N2CCc3ccccc32)cc1` as the molecule, how does the INHIBITION read?
Answer: The INHIBITION was -57.5%.

Question: With `O=c1[nH]c(-c2ccncc2)ncc1-c1ccnc(NC2CCCCC2)n1` as the molecule, how does the INHIBITION read?
Answer: The INHIBITION was -61.7%.

Question: `CCc1ccc(CN2CCC(CNS(=O)(=O)C3CC3)C2)nc1` (centres undefined) was tested. Which INHIBITION did it give?
Answer: The INHIBITION was 19.1%.

Question: How did the INHIBITION turn out when `CC(C)c1ncc(Cl)c(C(=O)N2CCN(C3CCCC3)CC2)n1` was run?
Answer: Its INHIBITION is -16.7%.

Question: How did the INHIBITION turn out when `Cc1ccc2cccc(S(=O)(=O)N(C)CC3CCN(C)CC3)c2n1` was run?
Answer: Its INHIBITION is 58.6%.

Question: Which INHIBITION does the source give for `c1ccc(-c2nc(CCNC3CCOC4(CCOCC4)C3)no2)cc1` (centres undefined) here?
Answer: The INHIBITION was -81.3%.

Question: With `COc1ccc(C)cc1CN(Cc1ncc(C)o1)C1CCN(C)C1` (centres undefined) as the molecule, how does the INHIBITION read?
Answer: The INHIBITION was 38.7%.

Question: With `COc1ccc(F)c(CN2CCCC(O)(CNCc3ccon3)C2=O)c1` (centres undefined) as the molecule, how does the INHIBITION read?
Answer: The INHIBITION was -19%.

Question: With `Cc1ncc(CN(C)CC(O)c2ccc(OC(F)(F)F)cc2)s1` (centres undefined) as the molecule, how does the INHIBITION read?
Answer: The INHIBITION was 64%.

Question: For `O=C(CCNC(=O)c1cccc(OC(F)F)c1)Nc1cccnc1`, which INHIBITION is on record?
Answer: The INHIBITION was -128%.

Question: For `O=C(NC1CCCC1)O[C@H]1COCCN(c2nc3ccccc3s2)C1`, which INHIBITION is on record?
Answer: Its INHIBITION is -31.6%.

Question: With `c1cc(N2CCC3(COCc4cnc(NCC5CC5)nc43)C2)ncn1` (centres undefined) as the molecule, how does the INHIBITION read?
Answer: Its INHIBITION is -14.7%.

Question: For `Cc1ccc(OC2(C(=O)NC(C)Cc3ccsc3)CCNCC2)cc1` (centres undefined), which INHIBITION is on record?
Answer: Its INHIBITION is 52.5%.

Question: For `CCc1nc2ccccc2c(=O)n1CC1(O)CCN(S(C)(=O)=O)CC1`, which INHIBITION is on record?
Answer: The INHIBITION was -59.6%.

Question: Which INHIBITION does the source give for `Cc1cc(C)n(C2CN(CC(O)c3ccc(S(C)(=O)=O)cc3)C2)n1` (centres undefined) here?
Answer: Its INHIBITION is -123%.

Question: For `Cc1n[nH]cc1CNC1CCN(c2ccccc2)CC1`, which INHIBITION is on record?
Answer: Its INHIBITION is -20.1%.

Question: Which INHIBITION does the source give for `Fc1cccc(CN2C[C@@H]3COC[C@]3(COCc3ccncc3)C2)c1` here?
Answer: Its INHIBITION is -28.5%.

Question: With `Cc1cn2c(n1)CCC(NC(=O)CCCOCc1ccccc1)C2` (centres undefined) as the molecule, how does the INHIBITION read?
Answer: Its INHIBITION is -45.8%.

Question: With `Cc1cncc(C(=O)NCCSCc2cccs2)c1` as the molecule, how does the INHIBITION read?
Answer: Its INHIBITION is -11%.

Question: How did the INHIBITION turn out when `Cc1cc(C(=O)NCCc2nc3c(s2)CCCC3)n(C)n1` was run?
Answer: Its INHIBITION is -90%.

Question: `COc1ncccc1CNC(=O)c1c(C)oc(C)c1C` was tested. Which INHIBITION did it give?
Answer: Its INHIBITION is 32.4%.

Question: `CC1CCN(CCCNS(=O)(=O)c2cc(F)cc(F)c2)CC1` was tested. Which INHIBITION did it give?
Answer: Its INHIBITION is 63.3%.

Question: For `Fc1ccc(CN2CCC3(CCN(Cc4nccs4)CC3)C2)cc1`, which INHIBITION is on record?
Answer: The INHIBITION was 57.9%.

Question: `Cc1cnn(CCCOc2ccc3c(c2)OCO3)c1` was tested. Which INHIBITION did it give?
Answer: The INHIBITION was -30.8%.

Question: How did the INHIBITION turn out when `CN1CCN(C[C@@H]2OC[C@H]3CN(CCc4ccccc4)CC[C@H]32)CC1` was run?
Answer: Its INHIBITION is 66.1%.

Question: With `Cc1noc(C)c1CN1CCC2(CC1)CN(c1ccccn1)CCO2` as the molecule, how does the INHIBITION read?
Answer: The INHIBITION was 30%.

Question: Which INHIBITION does the source give for `Cc1noc(C)c1CN1CCc2ncnc(-c3ccncc3)c2CC1` here?
Answer: Its INHIBITION is -104%.

Question: How did the INHIBITION turn out when `CCN1CCC2(CC1)CC(COC)N(Cc1csc(C)n1)C2` (centres undefined) was run?
Answer: The INHIBITION was -19.2%.

Question: Which INHIBITION does the source give for `COc1ccc(C2Nc3cc(Cl)ccc3C3=NCCN32)cc1OC` (centres undefined) here?
Answer: Its INHIBITION is 72.2%.

Question: For `CCS(=O)(=O)N1CCCN(CCCOC)CC1`, which INHIBITION is on record?
Answer: The INHIBITION was -97.9%.

Question: For `c1coc(-c2noc(CN3CCc4cncnc4C3)n2)c1`, which INHIBITION is on record?
Answer: The INHIBITION was 31%.

Question: `CN(C)CCCn1ccc(-c2cccc(-c3ccccn3)c2)n1` was tested. Which INHIBITION did it give?
Answer: Its INHIBITION is 61%.

Question: For `N#Cc1ccc(C(=O)N2CCn3cc(CN4CCCCC4)nc3C2)cc1`, which INHIBITION is on record?
Answer: Its INHIBITION is -96.9%.

Question: `O=C(Cc1ccccc1)N1CCC(c2nnc(-c3ccccn3)o2)CC1` was tested. Which INHIBITION did it give?
Answer: The INHIBITION was 2.71%.

Question: `Cc1cnc(N2CCC(OCCN3CCCCC3)C2)nc1C` (centres undefined) was tested. Which INHIBITION did it give?
Answer: The INHIBITION was 23.5%.

Question: `Fc1ccc(CN2CCc3ncnc(C4CCOC4)c3CC2)cc1` (centres undefined) was tested. Which INHIBITION did it give?
Answer: The INHIBITION was -78.8%.

Question: For `CC(C)CNC(=O)CC1(Cn2cnnn2)CCCCC1`, which INHIBITION is on record?
Answer: The INHIBITION was -92.1%.

Question: `CCc1noc(C2CCCCN2C(=O)c2cccs2)n1` (centres undefined) was tested. Which INHIBITION did it give?
Answer: The INHIBITION was -105%.
